# High-throughput results deposited in PubChem by National Center for Advancing Translational Sciences (NCATS).
# FLuc modulator: inhibits or activates purified firefly luciferase, miR-21 counter-screen; P08659; AID 588342; 6.9% of 360,000 active; Potency, µM (highest dose often 57.5 µM), without a hit: at the highest dose activity change, negative = inhibition, most hits filed as inhibitors; purified FLuc, Km substrates, luminescence inhibition;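 also: plate controls were vehicle for no effect and reference inhibitor for full effect; nearly all actives have a fitted effect of over 55% in size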
# Target sequence (P08659 whole entry, looked up): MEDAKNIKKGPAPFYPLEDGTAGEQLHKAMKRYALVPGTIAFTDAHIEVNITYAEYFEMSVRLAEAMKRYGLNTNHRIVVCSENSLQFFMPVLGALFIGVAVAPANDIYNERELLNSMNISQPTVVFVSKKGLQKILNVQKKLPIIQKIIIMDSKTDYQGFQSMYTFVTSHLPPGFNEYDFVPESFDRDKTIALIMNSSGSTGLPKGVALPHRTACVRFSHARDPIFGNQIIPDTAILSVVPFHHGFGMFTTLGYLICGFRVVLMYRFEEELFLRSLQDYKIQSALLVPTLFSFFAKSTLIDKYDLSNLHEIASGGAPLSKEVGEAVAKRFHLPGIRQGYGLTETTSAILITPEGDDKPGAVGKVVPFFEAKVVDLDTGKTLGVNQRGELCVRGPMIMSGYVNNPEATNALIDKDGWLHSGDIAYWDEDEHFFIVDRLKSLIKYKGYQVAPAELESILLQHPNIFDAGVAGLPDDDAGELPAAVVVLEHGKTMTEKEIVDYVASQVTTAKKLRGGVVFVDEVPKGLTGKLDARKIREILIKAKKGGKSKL
#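 Purified P. pyralis luciferase, 10 nM final, with Km-level 10 uM D-luciferin and 10 uM ATP in 50 mM Tris acetate pH 7.5, 10 mM Mg acetate, 0.01% Tween-20, 0.05% BSA; 6-point qHTS titration about 60 µM downward; luminescence read.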
# NPC1 promoter act: NPC1 promoter activation; 2.4% of 320,000 active; Potency, µM (doses to about 9.22 µM), inactives show at the top dose activation, hits mostly activators; AID 485313; Huh7 NPC1 promoter luciferase reporter, 24 h; also: % of control where 0% means no effect; nearly all actives have a fitted effect of over 60% in size
#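 In 1536-well qHTS, Huh7 cells harboring an NPC1 promoter–luciferase construct received compound for 24 h; activation was quantified by luminescence following luciferase reagent addition.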
# SMN2 splice up: increases expression of the SMN2 splice variant | AID 1458 | Potency, µM (titrated, usually from 46.1 µM), inactives show at the highest dose activity change, positive = activation, usual class: activators | 2.8% of 210,000 active | HEK293 SMN2-luciferase splicing reporter, luminescence, 30-36 h; also: % of control where 0% means no effect; nearly all actives have a fitted effect of over 55% in size
#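 HEK293 cells carry an SMN2 minigene-luciferase reporter in which exon 7 inclusion puts luciferase in frame. Cells were seeded at 2000 cells/well, attached for 10-12 hours, then exposed to compounds for 30-36 hours at 37C before ONE-Glo luminescence.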
# ELG1 genotoxic: induces genotoxicity in HEK293T cells with luciferase-tagged ELG1. Potency, µM (titrated, usually from 46 µM), for inactives: at the highest dose activity change, positive = activation, hits mostly activators. 1.3% of 330,000 active. AID 504466. HEK293T ELG1-luciferase reporter, luminescence, 16 h; also: % of control where 0% means no effect; nearly all actives have a fitted effect of over 60% in size
#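 16 hr compound incubation (37 °C, 5% CO2) of HEK293T cells carrying luciferase-tagged ELG1; luciferase then measured by ONE-Glo luminescence after 30 min at RT.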
# Rab9 promoter act: activates the Rab9 promoter; Potency, µM (highest dose often 9.22 µM), for the others: top-dose activation, negative = inhibition, most hits filed as activators; 2.8% of 320,000 active; Huh7 Rab9 promoter-luciferase reporter, luminescence, 24 h; also: % of control where 0% means no effect; nearly all actives have a fitted effect of over 60% in size
#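 Cells were plated at 1500 per well in reduced-serum medium with 10% FBS and left 2 h. Compound in DMSO was then added for 24 h at 37 °C. Reporter signal was read by luminescence after 10 min with luciferase detection reagent.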
# An asterisk follows results filed as active; ? = inconclusive; · = not tested or not shown; [ ] = another dose, or the depositor's remark. This is a sample that favours compounds with a hit; in the whole collection about 7.4% have one here. Calls follow the shape of the dose curve; as a rule, active = well fitted curve in the direction sought with a large enough effect; inconclusive = small, poorly fitted or top-dose-only effect, or another doubt; inactive = no such curve, though single readings can be large; an effect the other way counts as inactive or inconclusive. Potency is read from the fitted curve at half-maximal effect.
SMILES,FLuc modulator,NPC1 promoter act,SMN2 splice up,ELG1 genotoxic,Rab9 promoter act
Clc1ccc(N/N=C/c2cccnc2)cc1,17µM*,28%,?,17%,26%
O=C1c2sc3nc4ccccc4n3c2C(=O)N1c1ccccc1Cl,?,-3%,?,1%,14%
Cc1ccc(S(=O)(=O)N2CC(O)C2)cc1,-2%,-3%,·,0%,-4%
Cc1ccc(-n2nc3ccc(N)cc3n2)cc1Cl,0.67µM*,?,·,?,?
Cc1ccc(NC(=S)c2nc3ccccc3[nH]2)cc1,0.67µM*,4µM*,28µM*,?,0.63µM*
CCC(C)N(C(=O)Cn1c(=O)cnc2ccccc21)C1CCS(=O)(=O)C1 (stereo unspecified),5%,-3%,·,2%,-3%
CCOC(=O)N1CCC(Nc2cc(C)nc3c(-c4ccccc4OC)c(C)nn23)CC1,-1%,-6%,-30%,12%,-3%
C/C(=N\Nc1ccccc1[N+](=O)[O-])c1ccccc1O,5.4µM*,8%,·,21µM*,-1%
O=C(CSc1nc2ccccc2[nH]1)NCc1ccco1,-13%,8%,16%,?,13%
CCOC(=O)c1ccc2nc(NC(=O)c3cccs3)sc2c1,1.2µM*,0.71µM*,4µM*,?,0.5µM*
CC(=O)N1CCN(C(=S)Nc2ccc(SC(F)F)cc2)CC1,-7%,-7%,?,-2%,0%
CC(=O)OCc1ccc2c(c1)OCO2,·,·,-11%,·,·
COC(=O)c1oc2ccccc2c1NC(=O)/C=C/C(=O)O,3%,0%,29%,-2%,-6%
O=C(/C=C/Nc1ccccc1)c1ccccc1,0.34µM*,0.56µM*,11µM*,?,1µM*
CN(CC1CCOCC1)C(=O)CC1C(=O)NCCN1Cc1ccc(F)c(F)c1 (stereo unspecified),2%,-2%,·,3%,14%
O=C(Nc1ccc2nn(-c3ccccc3)nc2c1)c1cc2ccccc2o1,1%,·,-17%,·,·
O=C(O)c1ccc(N=NNc2cccc([N+](=O)[O-])c2)cc1,2.4µM*,0.89µM*,11µM*,?,0.63µM*
O=C(COc1ccc([N+](=O)[O-])cc1)Nc1nc2c(s1)CCCC2,-6%,·,·,·,·
O=C(NC1CCOC1)c1cc(COc2cccc(C(F)(F)F)c2)on1 (stereo unspecified),24µM*,0%,·,?,?
O=C(Nc1ccc2c(c1)OCCO2)c1oc2ccccc2c1NC(=O)C1CC1,?,1%,?,-6%,17%
CC(C)(C)c1ccc(C2(C)NC(=O)NC2=O)cc1 (stereo unspecified),0%,1%,·,-2%,-4%
Cc1ccc(C)c(N2CCN(C(=O)c3nn(C)c4c3CS(=O)(=O)c3ccccc3-4)CC2)c1,-3%,-3%,·,-13%,-2%
CC1(C)Cc2c(sc3[nH]c(=O)n(CC(=O)NCC4CCCO4)c(=O)c23)CO1 (stereo unspecified),2%,1%,·,0%,0%
CCc1cc2c(=O)c(-c3nc(C)cs3)coc2cc1OC(C)C(=O)NCCO (stereo unspecified),11µM*,0%,-6%,-6%,1%
CNCc1ccccc1Sc1cc(O)ccc1O,9.5µM*,7%,-14%,7%,-1%
SMILES,FLuc modulator,NPC1 promoter act,SMN2 splice up,ELG1 genotoxic,Rab9 promoter act
COc1ccc(-c2cc(C(=O)O)no2)cc1,-3%,-4%,·,1%,-3%
Cn1cc(CNC(=O)c2cnn3c2NC(=C2CC2)C=C3C(F)F)cn1,0%,·,·,·,·
COc1cc(SC)ccc1C(=O)NCCOc1ccc(Cl)cc1,-16%,0%,-11%,-2%,1%
Cc1nnc2ccc(-c3cccc(NS(=O)(=O)c4ccccc4Cl)c3)nn12,8%,-16%,·,?,1%
COc1cc(NC(=O)c2cc(CC(C)C)on2)c(OC)cc1Cl,0%,12%,-14%,?,-3%
COCC(=O)Nc1ccc(C(C)C)cc1,24µM*,27%,?,?,26%
Cc1ccnc(NC(=O)CCC(=O)N(CC(=O)NCCc2ccccc2)Cc2ccco2)c1,-2%,0%,6%,-1%,-2%
O=C(CCc1ccccc1)c1ccc2c(c1)OCCCO2,4.3µM*,3.2µM*,?,4.1µM*,0.63µM*
Cc1cc(C)c(Cn2c3ccccc3c3cnn(CC(=O)NC4CCC(C)CC4)c(=O)c32)c(C)c1 (stereo unspecified),-5%,·,2%,·,·
COc1ccc(Cc2nc(-c3cccc(C)c3)no2)cc1,13µM*,?,24%,?,?
COc1cc(OC)cc(-c2cc(N3C(=O)Nc4ccccc4N3O)n[nH]2)c1,-17%,-5%,-5%,2%,0%
C[N+](C)(C)CCN[N@@+]1(C)CCCc2ccccc21,·,·,0%[9.22 µM],·,·
O=C(CN1CCCc2ccccc21)N/N=C/c1ccc(O)cc1O,15µM*,-13%,-3%,21µM*,-18%
CC1CCN(C(=O)c2ccc(NC(=O)c3cccs3)cc2)CC1,?,-2%,·,2%,0%
CCOC(=O)c1c(C)c(C(=O)Nc2ccc(N(C)C)cc2)c(C)n1CC,15µM*,-13%,-7%,4%,4%
Fc1ccccc1-n1ncc2c1ncn1nc(Cc3ccccc3)nc21,6µM*,·,11µM*,·,·
CN(C(=O)CCc1nc(-c2ccccc2F)no1)c1ccc(Cl)cc1,-6%,·,3%,·,·
CC(=O)c1cccc(NC(=O)CCCSc2ccccc2)c1,?,0%,·,0%,-3%
C=CCn1c(C)cc(C(=O)COC(=O)c2cncc(Br)c2)c1C,1.9µM*,24%,·,14%,?
Cc1ccc(Nc2c(-c3cccnc3)nc3ccc(Cl)cn23)cc1,5%,·,-8%,·,·
Fc1ccc(SCCc2ccccn2)cc1,17µM*,22%,·,?,?
Cc1cnc(NC(=O)COc2ccccc2)s1,11µM*,2µM*,11µM*,?,2.2µM*
O=C(OCC(=O)N1CCCC1)c1cnc(Cl)c(Cl)c1,·,·,·,1%,·
O=C(NCCOc1ccccc1)c1ccc2c(c1)OCO2,0.76µM*,0.28µM*,2.5µM*,?,0.28µM*
CCCn1c(=O)c2sccc2n2c(CCCC(=O)NCCc3ccc(Cl)cc3)nnc12,-1%,·,·,·,·
O=C(CC1=NCCNC(c2ccccc2)C1)c1ccccc1O (stereo unspecified),0%,17%,11µM*,9%,?
Clc1ccccc1OCc1nnc(-c2ccccc2)o1,11µM*,2.5µM*,16µM*,?,3.5µM*
COc1ccc(CCNc2nc(-c3cccnc3)nc3ccccc23)cc1OC,-18%,0%,·,-3%,-1%
Cc1sc2ncn(CC(=O)Nc3ccc(C(F)(F)F)cc3)c(=O)c2c1S(=O)(=O)N1CCN(C)CC1,-2%,·,-5%,·,·
COc1ccc(NC(=O)c2ccc(C)cc2Cl)c([N+](=O)[O-])c1,6µM*,?,12%,?,?
